# Among all 340,000 compounds or so, about 2,800 (0.82%) were called active. The sample holds actives, similar compounds and a random draw of the others, so the mix is not that of the screen.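 How the source made its calls: active means B-score under library mean minus 4 SD, starting fluorescence ratio at most library mean plus 5 SD; inactive means the rest.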
# Target: Potassium channel subfamily K member 3 (Homo sapiens) (UniProt O14649)
# Assay: blockers of TASK1 two-pore potassium channel – CHO cells, FluxOR thallium flux, B-score, primary screen (AID 602410);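 on B-score: more negative B-score means stronger inhibition of thallium flux through KCNK3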
# Details: CHO-KCNK3 thallium flux, FluxOR fluorescence, at 10 µM; active compounds read low
# Sequence of Potassium channel subfamily K member 3 (Homo sapiens) (O14649 whole entry, looked up): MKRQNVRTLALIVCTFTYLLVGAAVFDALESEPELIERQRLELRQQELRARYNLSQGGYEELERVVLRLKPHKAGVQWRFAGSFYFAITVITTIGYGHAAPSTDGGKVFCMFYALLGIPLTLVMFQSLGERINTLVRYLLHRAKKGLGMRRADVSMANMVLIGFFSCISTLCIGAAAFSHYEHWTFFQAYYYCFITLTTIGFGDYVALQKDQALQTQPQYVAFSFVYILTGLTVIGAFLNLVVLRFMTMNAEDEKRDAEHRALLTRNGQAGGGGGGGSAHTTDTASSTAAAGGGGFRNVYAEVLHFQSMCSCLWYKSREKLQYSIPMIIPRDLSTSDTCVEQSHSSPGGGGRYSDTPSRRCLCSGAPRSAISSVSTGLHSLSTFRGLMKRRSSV
row,Structure (SMILES),B-score
1,COc1ccc(N2CCN(S(=O)(=O)c3ccc4c(c3)NC(=O)C(C)C(=O)N4)CC2)cc1 (configuration not stated),inactive
2,NC(=S)Nc1c(Cl)cccc1Cl,inactive
3,COc1ccc2c(Cl)c(C(=O)NCc3ccco3)sc2c1,inactive
4,COc1ccc2sc(-c3ccc(N(C)C)cc3)c(C#CCO)c2c1,inactive
5,CCN(CC)CCN(C(=O)c1cc(Cl)sc1Cl)c1nc2cc3c(cc2s1)OCO3,-8.98 (active)
6,COc1ccc(-c2nn(C)c(=O)c3ccccc23)cc1CNC(=O)C1CCCCC1,inactive
7,CC(=O)N(C1=C(Cl)C(=O)c2ccccc2C1=O)c1ccc(C(=O)O)cc1,-11 (active)
8,C=CCN(C(=O)c1cc(C)cc(C)c1)C1(C(=O)Nc2ccccc2)CCN(C(C)C)CC1,-9.18 (active)
9,CC1CN(CCOc2ccccc2[N+](=O)[O-])CC(C)O1 (configuration not stated),inactive
10,CN(C(=O)CSc1nnc(-c2ccc(C(C)(C)C)cc2)n1C)C1CCS(=O)(=O)C1 (configuration not stated),inactive
11,O=C(CC1NCCNC1=O)Nc1cc(Cl)cc(Cl)c1 (configuration not stated),inactive
12,O=C(C1CC(=O)N(c2ccc(Br)cc2)C1)N1CCCC1 (configuration not stated),inactive
13,COC(=O)C1=C(C(=O)OC)C(c2cc([N+](=O)[O-])ccc2O)c2sc(=O)[nH]c2S1 (configuration not stated),inactive
14,Cc1ccc(C(=O)N2CCCC(c3ccccc3)=N2)cc1,inactive
15,CN1CCN(C(=O)/C(=C\c2cccs2)NC(=O)c2cccs2)CC1,inactive
16,COc1ccccc1CN1CCN(C(c2ccccc2)c2ccccc2)CC1,inactive
17,Cc1cc(F)ccc1S(=O)(=O)Nc1ccc(C(=O)N(C)Cc2ccco2)cc1,inactive
18,Cc1cc(NC(=O)Nc2ccc(Cl)cc2)n(-c2ccccc2)n1,-10.7 (active)
19,O=C(Nc1cc(=O)[nH]c2ncnn12)c1ccccc1Cl,inactive
20,COc1cccc(CNc2nc(C(F)(F)F)nc3ccccc23)c1,-9.39 (active)
21,CCCC(=O)Nc1ccccc1N1CCN(C(=O)c2ccccc2)CC1,inactive
22,CC(C(=O)c1ccc(-c2ccccc2)cc1)[n+]1cccc(Br)c1 (configuration not stated),inactive
23,O=C(CCl)N(Cc1cccc([N+](=O)[O-])c1)c1cccc(Cl)c1,inactive
24,CCC(CC)C(=O)Nc1cc(C(=O)OC)cc(C(=O)OC)c1,inactive
25,COC(=O)CNS(=O)(=O)c1ccc(Cc2ccc(S(=O)(=O)NCC(=O)OC)cc2)cc1,inactive
26,Clc1ccc(CSc2nnc(/C=C/c3ccccc3)o2)c(Cl)c1,inactive
27,CCN1CCN(C(=O)N[C@@H](C(=O)N[C@@H]2C(=O)N3C(C(=O)O)=C(CSc4nnnn4C)CS[C@H]23)c2ccc(O)cc2)C(=O)C1=O,inactive
